# Data reported in PubChem BioAssay.
# “And” between values parts separate entries of the source, which are not always exact repeats. Equal entries are not always repeated. The source made the active and inactive calls. Cut-off read from the data, not from the text of the source, unless noted: active = parasite load remaining mostly below about 12% (no sharp cut-off); inactive = mostly above about 10%.
# Assays:
# [1] = P. berghei load reduction in hepatocytes – cell-based, HepG2, luciferase luminescence, HepG2 viability, primary screen (AID 624349);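 note: 100% = mean of DMSO negative control wells on the same plate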; details: P. berghei liver stage in HepG2, luciferase luminescence, concentration not given here; parasite load remaining: stronger effect = lower value; viability: measured here: HepG2 viability without parasites
# [2] = Wnt pathway potentiators raising nuclear beta-catenin – imaging, WNT3A-conditioned medium, mouse C2C12, NPC library, primary screen (AID 1117326; in the data active = nuclear beta-catenin stimulation mostly above about 4.2%, no sharp cut-off; inactive = mostly below about 10%); details: stronger effect = higher value
# [3] = stimulators of insulin release from INS-1E, primary screen, cell-based, 5 mM glucose, NPC library (AID 1117329;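 active = compound raises insulin release from rat beta cells at 5 mM glucose, no numeric limit stated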); details: rat INS-1E insulin secretion, at 10 µM, stronger effect = higher value
# [4] = growth inhibition of GSK3B-pretreated HCT116 cells – cell-based, CellTiter-Glo, 0.2 to 20 µM (AID 1117336;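 active = compounds lowering colon cancer cell viability after pretreatment blocking the GSK3B kinase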); details: HCT116 viability after GSK3B inhibitor, at 20 µM, stronger effect = higher value
# [5] = inhibition of endothelial tube formation, primary screen, imaging, VEGF stimulated, CD31 staining, tube area, NPC library (AID 1117340;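 active = compound that reduces growth-factor-driven endothelial tube area in a mixed cell culture, no cutoff stated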); details: VEGF-stimulated ADSC/ECFC co-culture, at 10 µM, stronger effect = higher value
# [6] = GLP1 release stimulators, primary, NCI-H716, NPC library (AID 1117341;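 active = compound raises GLP1 secretion from the human gut endocrine cells, with no numeric limit stated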); details: NCI-H716 cells, at 10 µM, stronger effect = higher value
# [7] = HCT116 colon cancer cell growth inhibition, primary screen, CellTiter-Glo luminescence, NPC library (AID 1117342;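 active = compounds that lower survival of HCT116 colon cancer cells in the luminescence readout, no numeric limit stated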); details: at 20 µM (top of the series)
# [8] = reduced SW480 viability measured with CellTiter-Glo, NPC library, primary (AID 1117343;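 active = compounds that lower viability of the colon cancer cells in the luminescence readout, with no numeric limit stated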); details: CellTiter-Glo luminescence; at 20 µM (top of the series) unless noted
# [9] = NPC library primary testing for decreased DLD-1 cell viability via CellTiter-Glo (AID 1117346;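 active = compounds that lower survival of DLD-1 colon cancer cells in the luminescence readout, no cutoff given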); details: DLD-1 viability, CellTiter-Glo luminescence; at 20 µM (top of the series)
# [10] = EMT-state selective cytotoxicity in co-culture – imaging, PC-3E GFP, TEM4-18 mCherry, primary screen (AID 1345086;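 active = compounds killing one labelled cell type while sparing the other, by normalised counts and ratio limits, not self-fluorescent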;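 for all read-outs here: cells exposed to compound for 72 h before imaging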;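 for red/green cell ratio (normalised): normalised mesenchymal count divided by normalised epithelial count so high means epithelial killing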); details: PC-3E GFP / TEM4-18 mCherry co-culture, imaging cell counts, at 1 µM; for red/green cell ratio (normalised): actives lie on both sides, counts scaled to control wells, 1 = unselective
# [11] = viability loss with induced miR-34 in A549 – imaging, A549 dox-inducible miR-34, nuclei and caspase counts, primary screen (AID 1347080;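 active = compounds whose cell count with miR-34 switched on is under 0.7 times the count with it off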); details: A549 miR-34 inducible, Hoechst nuclei count, 48 h
# [12] = MELAS cybrid and Rieske KO viability enhancers – cell-based, MELAS cybrids, Rieske KO mouse fibroblasts, CellTiter-Glo, primary screen (AID 1508586;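 active = mean z-score across replicates of 1.96 or higher in either the MELAS or the Rieske mutant cell line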;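 note: z relative to plate mean and SD of compound and empty wells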); details: low glucose
# [13] = target: NAD(+) hydrolase SARM1 (Homo sapiens) (UniProt Q6SZW1); experiment: blocking NAD cleavage by SARM1 SAM-TIR – cell lysate, NAD-Glo luminescence (AID 1508614;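 active = compound whose remaining NAD level is above about 45 nM, limit read from the data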;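 note: higher remaining NAD means stronger inhibition of SARM1 NADase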); details: SAM-TIR HEK293T lysate NADase, at 1 µM, stronger effect = higher value
# [14] = compounds altering viability of human ES cells (AID 493140; call rule not given here;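 note: cells exposed to compounds for four days before counting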); details: human embryonic stem cell survival screen; stronger effect = higher value
# [15] = growth inhibition, single agent or in combination, cell-based, chromothripsis tumors, cisplatin or BGB combos (AID 1671449; in the data active = inhibition above about 80%;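 note: cells exposed for 96 hours; 0% = vehicle DMSO and 100% = killing by high DMSO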); details: LFS_MB_P medulloblastoma cells
# [16] = growth inhibition, single agent and combos, cell-based, chromothripsis tumors, cisplatin or BGB combos (AID 1671450; in the data active = inhibition above about 80%;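 note: cells exposed to compound for four days; 0% = vehicle DMSO and 100% = cell killing by high DMSO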); details: HDN33 neuroblastoma cells, stronger effect = higher value
# [17] = growth inhibition, single agents and combos, ICB984, cell-based, cisplatin or BGB combos, synergistic combos for chromothripsis tumors (AID 1671451; call rule not given here;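 note: cells exposed for 96 hours before readout; 0% = vehicle DMSO and 100% = killing by high DMSO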); details: ICB984 medulloblastoma cells, drug combinations, stronger effect = higher value
# [18] = growth inhibition, single agents and combos, HTB85, cell-based, BGB or cisplatin IC20 combos, synergistic combos for chromothripsis tumors (AID 1671453; in the data active = inhibition above about 80%;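 note: cells exposed for 96 hours before readout; 0% = vehicle DMSO and 100% = high DMSO killing control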); details: HTB85 osteosarcoma cells, drug combinations, stronger effect = higher value
# [19] = growth inhibition, MDA-MB-436, cell-based, BGB or cisplatin combos, synergistic combos for chromothripsis tumors (AID 1671458; call rule not given here;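 note: cells exposed for 96 hours; 0% = vehicle DMSO and 100% = killing by high DMSO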); details: MDA-MB-436 breast carcinoma growth inhibition, drug combinations, stronger effect = higher value
# [20] = measured here: epithelial PC-3E GFP cell survival
# [21] = measured here: mesenchymal TEM4-18 mCherry cell survival
# [22] = stronger effect = lower value, cell number ratio, induced over uninduced
# [23] = measured here: relative caspase fold change +Dox/-Dox
# [24] = measured here: total cells with miR-34 induction, stronger effect = lower value
# [25] = measured here: total cells without miR-34 induction
# Sequence of NAD(+) hydrolase SARM1 (Homo sapiens) (Q6SZW1 whole entry, looked up): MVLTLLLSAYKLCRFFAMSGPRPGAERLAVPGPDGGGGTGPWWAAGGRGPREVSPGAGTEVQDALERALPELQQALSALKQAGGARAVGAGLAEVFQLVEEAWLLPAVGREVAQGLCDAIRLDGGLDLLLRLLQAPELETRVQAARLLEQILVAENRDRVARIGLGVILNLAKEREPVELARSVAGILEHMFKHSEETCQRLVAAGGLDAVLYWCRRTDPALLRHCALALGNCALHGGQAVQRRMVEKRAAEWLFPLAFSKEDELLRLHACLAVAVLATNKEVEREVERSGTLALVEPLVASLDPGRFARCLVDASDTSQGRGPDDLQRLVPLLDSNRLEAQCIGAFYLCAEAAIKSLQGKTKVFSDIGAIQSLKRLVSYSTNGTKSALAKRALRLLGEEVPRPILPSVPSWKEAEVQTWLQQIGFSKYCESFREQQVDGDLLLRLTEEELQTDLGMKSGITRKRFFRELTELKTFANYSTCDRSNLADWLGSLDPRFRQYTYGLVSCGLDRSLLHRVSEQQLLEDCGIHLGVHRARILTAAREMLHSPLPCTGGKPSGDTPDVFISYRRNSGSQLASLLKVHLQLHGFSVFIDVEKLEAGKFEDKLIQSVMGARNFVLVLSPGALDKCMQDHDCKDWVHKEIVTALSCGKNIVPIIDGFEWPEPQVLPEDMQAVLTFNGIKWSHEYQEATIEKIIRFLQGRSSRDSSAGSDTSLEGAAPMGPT
smiles,measurement,setting,value
Clc1ccc(C(Cn2ccnc2)OCc2ccsc2Cl)c(Cl)c1 (stereo not drawn),parasite load remaining,[1],37.3% (inactive) and 6.58% (inactive)
same,viability,[1],97.8% and 62%
same,nuclear beta-catenin stimulation,[2]; at 10 µM,4.5% (inactive)
same,nuclear beta-catenin stimulation,"[2]; stimulation, at 2 µM",0.7%
same,insulin secretion stimulation,[3],0.9% (inactive)
same,viability decrease,[4],100% (active)
same,tube area decrease,[5],110% (active)
same,GLP1 secretion stimulation,[6],10.8% (inactive)
same,inhibition of viability,[7],100% (active)
same,viability decrease (inhibition),[8],123% (active)
same,viability decrease (inhibition),[9],103% (active)
same,red/green cell ratio (normalised),[10],1.15 (inactive)
same,normalised cell number,[10]; [20],0.85
same,normalised cell number,[10]; [21],0.97
same,fold change,[11]; [22],0.919 (inactive) and 0.86 (inactive) and 0.892 (inactive)
same,fold change,[11]; [23],0.876 and 3.84 and 1.06
same,cell count,[11]; [24],7290 and 10300 and 7120
same,cell count,[11]; [25],7930 and 12000 and 7980
same,z-score,"[12]; MELAS cybrid survival, CellTiter-Glo 48 h, stronger effect = higher value",-0.0566 (inactive) and 0.885 (inactive) and 0.0763 (inactive)
same,z-score,"[12]; Rieske KO mouse fibroblast survival, CellTiter-Glo 72 h",-0.152 and 0.306 and -0.538
same,remaining NAD,[13],10 nM (inactive)
O=C(O)[C@H](O)[C@@H](O)[C@H](O[C@@H]1O[C@H](CO)[C@H](O)[C@H](O)[C@H]1O)[C@H](O)CO,survival,[14],11.8 (inactive)
same,parasite load remaining,[1],68% (inactive) and 86.7% (inactive)
same,viability,[1],96.5% and 74.2%
same,nuclear beta-catenin stimulation,[2]; at 10 µM,-1.5% (inactive)
same,nuclear beta-catenin stimulation,"[2]; stimulation, at 2 µM",-0.6%
same,insulin secretion stimulation,[3],5.9% (inactive)
same,viability decrease,[4],94.4% (active)
same,tube area decrease,[5],-14.9% (inactive)
same,GLP1 secretion stimulation,[6],-3.6% (inactive)
same,inhibition of viability,[7],93% (active)
same,viability decrease (inhibition),[8],94% (active)
same,viability decrease (inhibition),[9],99.7% (active)
same,red/green cell ratio (normalised),[10],1.06 (inactive)
same,normalised cell number,[10]; [20],1.17
same,normalised cell number,[10]; [21],1.23
same,fold change,[11]; [22],0.847 (inactive)
same,fold change,[11]; [23],1.47
same,cell count,[11]; [24],8980
same,cell count,[11]; [25],10600
CN1CCN(c2c(F)cc3c(=O)c(C(=O)O)cn4c3c2OCN4C)CC1,nuclear beta-catenin stimulation,[2]; at 10 µM,-0.6% (inactive)
same,nuclear beta-catenin stimulation,"[2]; stimulation, at 2 µM",-2.1%
same,insulin secretion stimulation,[3],-0.9% (inactive)
same,viability decrease,[4],7.3% (inactive)
same,tube area decrease,[5],-6.4% (inactive)
same,GLP1 secretion stimulation,[6],-0.1% (inactive)
same,inhibition of viability,[7],1.5% (inactive)
same,viability decrease (inhibition),[8],-15.8% (inactive)
same,viability decrease (inhibition),[9],-5% (inactive)
same,red/green cell ratio (normalised),[10],0.85 (inactive)
same,normalised cell number,[10]; [20],1.17
same,normalised cell number,[10]; [21],1
same,inhibition,"[15]; at 0.5 µM, stronger effect = higher value",-17.7% (inactive)
same,inhibition,"[15]; measured here: combination with BGB IC20, at 0.005 µM",-16.9%
same,inhibition,"[15]; measured here: combination with BGB IC40, at 0.005 µM",-17.4%
same,inhibition,"[15]; measured here: combination with BGB IC40, at 0.05 µM",-36.9%
same,inhibition,"[15]; measured here: combination with cisplatin, at 0.5 µM, stronger effect = higher value",-51.4%
same,inhibition,"[15]; measured here: combination with cisplatin, at 5 µM, stronger effect = higher value",-32.3%
same,inhibition,"[16]; BGB combo, at 5 µM",5.71%
same,inhibition,[16]; at 0.5 µM,-7.25% (inactive)
same,inhibition,"[16]; cisplatin combo, at 5 µM",-1.82%
same,inhibition,"[16]; measured here: with BGB IC20 combination, at 0.5 µM",5.2%
same,inhibition,"[16]; measured here: with cisplatin IC20 combination, at 0.5 µM",-12.1%
same,inhibition,"[16]; single agent, at 5 µM",-9.4%
same,inhibition,"[17]; BGB IC20 combo, at 0.005 µM",9.65%
same,inhibition,"[17]; BGB IC40 combo, at 0.005 µM",-1.21%
same,inhibition,"[17]; BGB IC40 combo, at 0.05 µM",1.28%
same,inhibition,[17]; at 0.5 µM,-28.8% (inactive)
same,inhibition,"[17]; cisplatin combo, at 0.05 µM",-1.48%
same,inhibition,"[17]; cisplatin combo, at 0.5 µM",-25.3%
same,inhibition,"[17]; cisplatin combo, at 5 µM",-7.68%
same,inhibition,"[17]; measured here: 5 uM single agent, at 5 µM",-17.3%
same,inhibition,[18]; at 0.5 µM,-12.7% (inactive)
same,inhibition,"[18]; measured here: with BGB IC20, at 0.5 µM",-22.2%
same,inhibition,"[18]; measured here: with BGB IC20, at 5 µM",-21.7%
same,inhibition,"[18]; measured here: with cisplatin IC20, at 0.5 µM",-26.4%
same,inhibition,"[18]; measured here: with cisplatin IC20, at 5 µM",-29.4%
same,inhibition,"[18]; single agent, at 5 µM",-8.81%
same,inhibition,[19]; at 0.5 µM,-16.5% (inactive)
same,inhibition,"[19]; measured here: BGB combination, at 0.5 µM",-13.3%
same,inhibition,"[19]; measured here: BGB combination, at 5 µM",-9.95%
same,inhibition,"[19]; measured here: cisplatin combination, at 0.5 µM",-29.6%
same,inhibition,"[19]; measured here: cisplatin combination, at 5 µM",-33.2%
